FLuc counter: firefly luciferase modulation, counter-screen for miR-21 project. purified FLuc, Km substrates, luminescence inhibition. AID 588342. P08659. Potency, µM (series often up to 57.5 µM), inactives show top-dose activity change, negative = inhibition, most hits filed as inhibitors. 360,000 compounds, 6.9% hits;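 also: plate controls were vehicle for no effect and reference inhibitor for full effect; nearly all actives have a fitted effect of over 55% in size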
Target sequence (P08659 whole entry, looked up): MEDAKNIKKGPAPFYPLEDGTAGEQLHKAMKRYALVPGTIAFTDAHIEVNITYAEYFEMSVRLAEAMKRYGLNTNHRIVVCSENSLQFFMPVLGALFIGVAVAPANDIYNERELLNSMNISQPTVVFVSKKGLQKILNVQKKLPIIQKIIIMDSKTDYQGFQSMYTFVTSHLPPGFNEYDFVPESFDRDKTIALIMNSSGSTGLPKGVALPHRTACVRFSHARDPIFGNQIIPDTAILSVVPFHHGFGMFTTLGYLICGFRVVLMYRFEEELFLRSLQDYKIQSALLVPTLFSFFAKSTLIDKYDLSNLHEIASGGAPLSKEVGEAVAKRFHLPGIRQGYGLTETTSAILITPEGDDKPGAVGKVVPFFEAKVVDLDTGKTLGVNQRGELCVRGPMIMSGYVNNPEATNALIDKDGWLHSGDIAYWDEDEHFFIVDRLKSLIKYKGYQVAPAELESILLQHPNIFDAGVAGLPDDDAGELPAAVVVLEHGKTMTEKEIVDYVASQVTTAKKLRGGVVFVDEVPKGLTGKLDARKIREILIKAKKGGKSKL
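Purified P. pyralis luciferase, 10 nM final, with Km-level 10 uM D-luciferin and 10 uM ATP in 50 mM Tris acetate pH 7.5, 10 mM Mg acetate, 0.01% Tween-20, 0.05% BSA; 6-point qHTS titration about 60 µM downward; luminescence read.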
Rab9 promoter act: Rab9 promoter activation; Potency, µM (series often up to 9.22 µM), for the others: top-dose activation, negative = inhibition, hits mostly activators; Huh7 Rab9 promoter-luciferase reporter, luminescence, 24 h; 320,000 compounds, 2.8% hits; AID 485297; also: % of control where 0% means no effect; nearly all actives have a fitted effect of over 60% in size
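Promoter activation is measured as luciferase luminescence in Huh7 cells stably transfected with a Rab9 promoter–luciferase construct, following 24 h compound exposure at 37 °C and 10 min reagent incubation at ambient temperature.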
ELG1 repair inh: ELG1-dependent DNA repair inhibition; HEK293T ELG1-luciferase reporter, luminescence, 16 h; DNA damage induced by 5-fluorouridine; Potency, µM (doses to about 46.1 µM), inactives show at the top dose activity change, negative = inhibition, usual class: inhibitors; 330,000 compounds, 2.3% hits; also: % is scaled to controls: 0 for no effect and ±100 for the full control effect; nearly all actives have a fitted effect of over 55% in size
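Reporter activity after DNA damage by 5-fluorouridine is monitored. Compound-treated cells incubate 16 hr at 37 °C, then ONE-Glo is added for 30 min before luminescence reading.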
ELG1 genotox: induces genotoxicity in HEK293T cells with luciferase-tagged ELG1. 330,000 compounds, 1.3% hits. Potency, µM (doses to about 46 µM), for inactives: at the top dose activity change, positive = activation, actives largely listed as activators. HEK293T ELG1-luciferase reporter, luminescence, 16 h; also: % of control where 0% means no effect; nearly all actives have a fitted effect of over 60% in size
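16 hr compound incubation (37 °C, 5% CO2) of HEK293T cells carrying luciferase-tagged ELG1; luciferase then measured by ONE-Glo luminescence after 30 min at RT.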
NPC1 promoter act: activators of NPC1 promoter | Huh7 NPC1 promoter luciferase reporter, 24 h | Potency, µM (series often up to 9.22 µM), for the others: at the top dose activation, most hits filed as activators | 320,000 compounds, 2.4% hits; also: % of control where 0% means no effect; nearly all actives have a fitted effect of over 60% in size
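Quantitative HTS used a cell-based reporter: Huh7 cells stably bearing the NPC1 promoter upstream of luciferase were treated with compounds for 24 h, and promoter activation was read as luminescence.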
SMN2 splice up: SMN2 splice variant enhancement; HEK293 SMN2-luciferase splicing reporter, luminescence, 30-36 h; Potency, µM (top dose mostly 46.1 µM), for the others: at the top dose activity change, positive = activation, actives largely listed as activators; 210,000 compounds, 2.8% hits; AID 1458; also: % of control where 0% means no effect; nearly all actives have a fitted effect of over 55% in size
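qHTS luciferase splicing reporter: luminescence rises when SMN2 exon 7 is included in transfected HEK293 cells. Compound exposure lasted 30-36 h at 37C, with 4.5 mM final sodium butyrate as control, followed by a ONE-Glo read.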
* marks the source's active call; other numbers are inactive results; u = inconclusive; x = no result shown; [ ] = another dose, or the depositor's remark. Shown are actives, neighbours in structure and some others; about 9.2% of the full set was active somewhere. Calls follow the shape of the dose curve; as a rule, active = well fitted curve in the direction sought with a large enough effect; inconclusive = small, poorly fitted or top-dose-only effect, or another doubt; inactive = no such curve, though single readings can be large; an effect the other way counts as inactive or inconclusive. Potency is read from the fitted curve at half-maximal effect.

SMILES	FLuc counter	Rab9 promoter act	ELG1 repair inh	ELG1 genotox	NPC1 promoter act	SMN2 splice up
COc1ccc(C(=O)Nc2ccccc2C(N)=O)cc1	-22%[2.3 µM]	2µM*	u	u	3.2µM*	32µM*
CCCCCCCCCC(=O)NC(CN1CCOCC1)[C@H](O)c1ccccc1 (stereo partly specified)	x	-15%[46.1 µM]	x	x	-17%[46.1 µM]	-39%
CCN(CC)c1ccc(/C=N/NC(=O)c2ccccn2)cc1	2.4µM*	0.71µM*	u	u	0.45µM*	x
CCOc1ccc2nc(NC(=O)CN3C(=O)NC4(CCCC4)C3=O)sc2c1	6.7µM*	25%	u	u	11%	x
O=C(Nc1ccc(N2CCCC2)cc1)c1ccc(Br)cc1	u	24%	u	10%	18%	x
CCOC(=O)CNC(=O)O[C@@H]1C(=O)c2ccc(OC)cc2O[C@H]1c1ccc2c(c1)OCO2	x	x	x	x	x	16%
NC(=S)n1[nH]c(-c2ccc([N+](=O)[O-])cc2)c(N=Nc2cccc(Cl)c2)c1=O	-17%	-22%	3.7µM*	-20%	-14%	-62%
CCn1c(N)c(C(=O)COC(=O)CCc2nc3ccccc3c(=O)[nH]2)c(=O)[nH]c1=O	0%	0%	16%	2%	-2%	x
CC(C)c1ccc2[nH]c3nc(SCC(=O)N4CCOCC4)nnc3c2c1	6.7µM*	4%	0%	-7%	-1%	u
NC(=O)c1c(NC(=O)c2cnccn2)sc2c1CCCC2	2.7µM*	2µM*	u	u	u	u
Cc1cc(C)c(NC(=O)c2ncoc2-c2ccco2)c(C)c1	-2%	x	x	x	x	x
CC(=O)Oc1ccc(-c2nc(-c3cccnc3)no2)cc1	6µM*	u	u	5.8µM*	3.5µM*	u
COc1cc(/C=C/C(=O)O)cc(S(=O)(=O)Nc2ccc3nc(SC)sc3c2)c1OC	u	-1%	11%	3%	-1%	9%
C/C(=N\Nc1cc(N2CCOCC2)ncn1)c1ccccc1	5.4µM*	2.5µM*	u	u	2.5µM*	x
Cc1c2cnn(CC(=O)N3CCCCC3)c(=O)c2c(C)n1Cc1ccc(Cl)cc1	0%	x	x	x	x	-12%
O=c1[nH]nc(N2CCOCC2)c(=O)[nH]1	0%	1%	2%	0%	-5%	x
CCC(=O)N1N=C(c2ccc(C)o2)CC1c1ccc(N(C)C)cc1 (stereo unspecified)	u	20%	0%	12%	13%	27%
C=CC[C@@H](CC(=O)N(CCO)Cc1ccccc1)C(=O)N[C@@H](COC(=O)[C@@H](CC=C)Cc1ccc(F)cc1)Cc1c[nH]c2ccccc12	x	x	18µM*	-15%	x	x
COc1ccc(NC(=O)CN(C)C(=O)CSCc2c(C)noc2C)cc1	3%	0%	15%	-1%	-2%	x
COc1cccc(-c2nn(-c3ccc(C)cc3)cc2C(=O)NCC(c2cccs2)N2CCOCC2)c1 (stereo unspecified)	u	-1%	u	-35%	-4%	x
Cc1ccc(NC(=O)NCCN2CCCCC2)cc1C	2%	0%	0%	0%	-6%	x
Cc1ccc(NC(=O)Nc2cccc(C)n2)cc1	2.4µM*	24%	u	u	0%	16µM*
O=C(CNc1ccccc1)N/N=C/c1c(O)ccc2ccccc12	-16%	-25%	u	8%	-25%	x
Cc1ccc(C(=O)O/N=C(\N)c2cccc([N+](=O)[O-])c2)cc1	0.19µM*	3.5µM*	u	u	3.5µM*	20%
CC(C(=O)Nc1ccccc1-c1ccccc1)N(C)Cc1nc2ccccc2c(=O)[nH]1 (stereo unspecified)	-1%	-14%	u	-5%	-18%	-8%
CCCn1cnc2cc(NCc3ccc(Br)cc3)ccc21	11µM*	3.5µM*	u	u	u	x
